Screening data from PubChem BioAssay.
Compounds with a hit are over-represented: about 22% of the library has one in this group of screens.
CYP2C9 inh = blocks human cytochrome P450 2C9; 96,000 compounds, 20% hits; P11712; inhibition, % at 5 µM; CYP2C9 Supersomes, luciferin-H conversion, luminescence;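 active = blocking of liver enzyme CYP2C9 beyond about 50% at 5 µM, limit read from the data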
CYP2C19 act = increases human CYP2C19 enzyme activity; activation factor at 5 µM; P33261; recombinant CYP2C19, luciferin-H EGE luminescence; active compounds read high; 0 = fully inhibited enzyme, 1 = untreated enzyme; 96,000 tested, under 10 active; AID 1025;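 active = activation factor of at least 2 at 5 µM in the primary screen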;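 also: 0 = wells with 2.5 mM tranylcypromine and 1 = vehicle-only wells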
Target sequence (P33261 whole entry, looked up): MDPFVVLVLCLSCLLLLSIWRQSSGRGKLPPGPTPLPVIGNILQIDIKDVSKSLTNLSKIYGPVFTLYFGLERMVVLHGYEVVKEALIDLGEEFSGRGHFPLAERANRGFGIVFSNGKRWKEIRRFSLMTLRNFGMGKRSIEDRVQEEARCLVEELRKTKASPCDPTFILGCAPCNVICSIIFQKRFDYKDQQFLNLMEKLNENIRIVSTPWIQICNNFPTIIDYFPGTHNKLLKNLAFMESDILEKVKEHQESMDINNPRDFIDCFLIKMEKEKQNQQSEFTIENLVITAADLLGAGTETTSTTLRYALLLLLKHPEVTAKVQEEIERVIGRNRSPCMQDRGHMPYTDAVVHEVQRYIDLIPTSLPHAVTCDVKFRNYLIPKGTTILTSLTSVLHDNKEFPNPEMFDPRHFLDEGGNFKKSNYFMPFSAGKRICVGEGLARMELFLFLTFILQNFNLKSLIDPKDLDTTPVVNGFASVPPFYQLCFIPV
Measles CPE = protection of cells from measles virus; Measles virus-infected cells, CPE protection, absorbance; protection (pct of control), % at 4 µM; 140,000 compounds, 1.5% hits; AID 841; in the data active = protection mostly above about 24%, no sharp cut-off; inactive = mostly below about 26%
CYP2C19 inhib = human CYP2C19 inhibition. inhibition, % at 5 µM. CYP2C19 Supersomes, luciferin-H EGE luminescence, 30 min. P33261. 96,000 compounds, 21% hits. AID 778;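 active = CYP2C19 inhibition above a set limit at 5 µM in the primary screen, cut at about 50% in these data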;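 also: plate controls were negative control wells for no effect and 2.5 mM tranylcypromine positive control for full effect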
CYP2C9 activ = activators of human CYP2C9 | P11712 | recombinant CYP2C9, luciferin-H conversion, luminescence; active compounds read high; factor 1 = untreated enzyme, 0 = blocked | activation factor at 5 µM | 96,000 compounds, 1.4% hits;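 active = activation factor of 2 or more for CYP2C9 at a 5 µM dose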;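 also: 0 = sulfaphenazole-blocked wells and 1 = vehicle-only wells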
* = called active by the depositor; nt = not tested or not shown.

SMILES	CYP2C9 inh	CYP2C19 act	Measles CPE	CYP2C19 inhib	CYP2C9 activ
CCn1c(SCC(=O)Nc2ccc(C(=O)OC)cc2)nnc1-c1cccs1	38	0.5	14	51*	0.6
O=C(c1cccnc1)N1CCCc2ccccc21	0	0.8	7	22	1
COc1ccc(NC(=O)CNS(=O)(=O)c2ccc(Cl)cc2)cc1OC	nt	nt	8	nt	nt
CCn1c(COc2cccc(OC)c2)nnc1SCC(=O)Nc1cccc(OC)c1	64*	0.2	5	82*	0.4
Cc1cc(C)cc(CC2CC(=O)N(c3cc(C)on3)C2=O)c1 (stereo not drawn)	nt	nt	15	nt	nt
Cc1ccc(CN(c2ccc(C(=O)Nc3ccc4c(c3)OCO4)cc2)S(C)(=O)=O)cc1	40	0.6	10	44	0.6
CCOC(=O)c1c(C)c(-c2ccccc2)n(CC(=O)N2CCCC2)c1C	43	0.1	4	88*	0.6
O=C1Nc2ccc(S(=O)(=O)NCCC3=CCCCC3)c3cccc1c23	37	0.4	8	61*	0.6
C(=C\c1cc(/C=C/c2ccccc2)ncn1)/c1ccccc1	-4	1.1	12	-12	1
CCc1cc(-c2[nH]ncc2-c2ccc3c(c2)OCO3)c(O)cc1O	99*	0	84*	100*	0
COc1ccc(NC(=O)C2CCN(S(=O)(=O)c3cccc4cccnc34)CC2)cc1OC	nt	nt	5	nt	nt
CCOC(=O)C1CCN(C=Nc2cc(C)on2)CC1	-6	1.2	9	-15	1.1
O=C(O)C1CCC(=O)N(C2CC2)C1c1ccccc1 (stereo not drawn)	1	1.1	34	-10	1
Cn1c(=O)c(=O)n(C)c2cc(S(=O)(=O)N3CCc4ccccc43)ccc21	54*	0.9	7	15	0.5
O=C(NC(=S)Nc1ccc(Cc2ccncc2)cc1)c1ccccc1	nt	nt	11	nt	nt
CCN(CC)S(=O)(=O)c1ccc(N2CCOCC2)c(NC(=O)c2cccc3ccccc23)c1	nt	nt	36	nt	nt
O=C(OCCN1C(=O)c2ccccc2C1=O)c1cccs1	28	0.5	17	46	0.7
Cc1noc(C)c1C(=O)N1CCN(C(=O)c2sc3cc(Cl)ccc3c2Cl)CC1	43	0.6	6	35	0.6
N#CCc1nc(CSc2nc3ccccc3s2)cs1	28	0	3	98*	0.7
O=S(=O)(NCc1ccc2c(c1)OCO2)c1ccc2c(c1)oc1ccccc12	23	1	4	-1	0.8
Cc1ccc(NC(=O)Cn2cccc2)c(C)c1	0	0.3	5	71*	1
Cc1ccc(SCCNC(=O)c2ccc(C)c([N+](=O)[O-])c2)cc1	47	0.5	12	51*	0.5
O=C(CCN1CCOCC1)Nc1c(-c2ccccc2)c2cc(Br)ccc2[nH]c1=O	5	0.9	5	10	0.9
Cc1ccc(C(C)C)c(OCCCN2C(=O)NC(C)(C)C2=O)c1	54*	0.1	8	90*	0.5
CC1=C(C(=O)Nc2ccccc2)C(c2ccco2)C(C#N)=C(SCC(=O)OC(C)C)N1 (stereo not drawn)	45	0.6	5	43	0.6
SMILES	CYP2C9 inh	CYP2C19 act	Measles CPE	CYP2C19 inhib	CYP2C9 activ
CC12CCCc3c(O)cc(=O)n(c31)-c1ccccc12 (stereo not drawn)	nt	nt	7	nt	nt
Cc1ccc(C(=O)Nc2cccc(C(=O)O)c2)cc1	54*	0.1	2	87*	0.5
CN(CCOC(=O)c1ccc2c(c1)OCCO2)Cc1ccccc1	62*	0.5	22	54*	0.4
CCCCNC(=O)CCn1nc(-c2ccccc2)ccc1=O	-7	1.1	49*	-6	1.1
Cc1ccc2c(CC(=O)NCC3COc4ccccc4O3)coc2c1 (stereo not drawn)	95*	0	7	100*	0
CNc1cc(-n2nc(C)cc2-c2ccccc2)ncn1	48	0.4	8	61*	0.5
C=CCn1c(SCc2ccc3nonc3c2)nnc1-c1cccs1	76*	0	2	99*	0.2
NS(=O)(=O)c1ccc(CCNC(=O)C2Cc3ccccc3CN2C(=O)c2ccco2)cc1 (stereo not drawn)	23	0.9	22	14	0.8
Cc1ccc(OCCNC(=O)c2cccc(Oc3ccc(C(F)(F)F)cc3[N+](=O)[O-])c2)cc1	nt	nt	18	nt	nt
Cc1cc(C)nc(SCCS(=O)Cc2ccc(Cl)cc2)n1 (stereo not drawn)	22	0.2	8	81*	0.8
O=C(NC1CCCCC1)N1CCSC1=Nc1ccccc1	23	1	17	2	0.8
CC1Cc2ccccc2N1Cc1nc2cc(Cl)ccc2c(=O)[nH]1 (stereo not drawn)	80*	0.4	4	57*	0.2
CCC(C)(C)n1nnnc1C(c1ccc(OC)c(OC)c1)N1CCN(c2ccc(F)cc2)CC1 (stereo not drawn)	nt	nt	8	nt	nt
COc1ccc(N2C(=O)CC(SCCc3nc4ccccc4[nH]3)C2=O)cc1 (stereo not drawn)	10	0.8	5	17	0.9
CC1CCCC(NC(=O)Nc2cccs2)C1C (stereo not drawn)	5	0.7	3	32	0.9
O=C1C2C3C=CC([C@@H]2C(=O)N1c1nccs1)C31CC1 (stereo partly drawn)	9	0.2	6	76*	0.9
CCCCCCCCCCCCCCCC[n+]1cccc(C(=O)N(CC)CC)c1	nt	nt	8	nt	nt
Nc1nc(Cl)cc(N2CCC(c3cc(-c4ccc(Cl)cc4)n[nH]3)CC2)n1	-4	0.9	5	11	1
CC1CCN(c2nnc(N)s2)CC1	nt	nt	5	nt	nt
Cc1ccn2cc(C(=O)Nc3ccc4c(c3)OCCO4)nc2c1	18	0.9	6	6	0.8
O=C(CCl)Nc1ccccc1Sc1ccccc1	13	0.4	46*	64*	0.9
Cc1ccc(S(=O)(=O)Nc2cc(NC(=O)CN3CCOCC3)ccc2Cl)cc1	86*	0.7	10	33	0.1
CCCCOP(=O)(c1ccc(N(C)C)cc1)C(Nc1ccccc1)c1ccccc1 (stereo not drawn)	nt	nt	11	nt	nt
CNC(=S)NNC(=O)c1sccc1C	nt	nt	9	nt	nt
Cc1ccc(S(=O)(=O)N2CCN(c3nc(C)c4c(c3C#N)CC(C)(C)OC4)CC2)cc1	83*	0.2	24	77*	0.2
SMILES	CYP2C9 inh	CYP2C19 act	Measles CPE	CYP2C19 inhib	CYP2C9 activ
CC(C)COc1ccc(-c2nnc(-c3ccncc3)o2)cc1	42	0.2	1	78*	0.6
COc1ccc(N2CCN(S(=O)(=O)c3cccc(C(F)(F)F)c3)CC2)cc1	16	0.4	18	61*	0.8
CCN1C(=O)C(CC(=O)Nc2ccc(OC)cc2)N(Cc2cccnc2)C1=S (stereo not drawn)	3	0.4	2	65*	1
COc1nccnc1NS(=O)(=O)c1ccc(NC(=S)NC(=O)c2ccc(F)cc2)cc1	nt	nt	34*	nt	nt
CCOc1cc(C2Nc3cccc4cccc(c34)N2)ccc1O	38	0.3	5	69*	0.6
COc1ccc(C(CNC(=O)c2ccccc2C)N2CCCC2)cc1 (stereo not drawn)	13	0.8	7	22	0.9
